Here are results for 23 compounds from PubChem BioAssay (NCATS).

Assay [1] in a line: Confirmation and Secondary Assay for Modulators of Hemoglobin Beta Chain Splicing at IVS2 705 locus (AID 930).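 Note: HeLa cells stably expressing the EGFP-705 splicing reporter; GFP fluorescence per well restored by corrected splicing of the IVS2-705 intron in EGFP; % of control where 0% means no effect.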 In short, it runs like this:
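First, HeLa EGFP-705 cells are seeded at 500/well in Optimem with 2% FCS and left overnight. Next, compound or DMSO is added for 2 days. Finally wells are laser-scanned and total peak GFP intensity scored.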

Assay [2] can be described thus: qHTS Assay for Lipid Storage Modulators (AID 1519; calls by dose curve; for activity change, negative = inhibition: % is set by controls: 0 for no effect and ±100 for the full control effect). The conditions noted are these: Drosophila S3 cells, BODIPY lipid droplet/cell ratio, laser cytometry, cells loaded with oleic acid; for activity change, negative = inhibition: at 57.5 µM (top of the series). The method in brief:
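Cells seeded at 5,000 per well were treated with compounds over a concentration series and loaded with oleic acid (400 uM, as added). Lipid droplet fluorescence (488 nm excitation, 500-530 nm channel) was read by laser-scanning cytometry and normalized to 20 uM Triacsin C.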
Background: qHTS replaces the single test concentration by a dilution series.

Assay [3] has as its target Ubiquitin carboxyl-terminal hydrolase 1 (Homo sapiens) (UniProt O94782). Briefly: Inhibitors of USP1/UAF1: Pilot qHTS (AID 504865).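 Note: rhodamine fluorescence freed from ubiquitin-rhodamine substrate followed over time; top concentration of the series differs between compounds; % is set by controls: 0 for no effect and ±100 for the full control effect; nearly all actives have a fitted effect of over 35% in size.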 The method in brief: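 USP1/UAF1 complex at 1 nM preincubated 15 min at room temperature with compound, then Ub-Rho substrate added at 150 nM final. Fluorescence (480/540 nm) read kinetically in 50 mM HEPES pH 7.8, 0.5 mM EDTA, 1 mM TCEP, 0.1 mg/ml BSA, 0.01% Tween-20.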

A short description of assay [4]: Confirmation and Secondary Assay for Modulators of Hemoglobin Beta Chain Splicing at IVS2 654 locus (AID 910).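 Note: HeLa cells stably carrying EGFP split by mutant beta-globin IVS2-654 intron; % of control where 0% means no effect.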 The method in brief:
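HeLa cells stably expressing EGFP interrupted by β-globin IVS2-654 intron, seeded overnight in Opti-MEM/2% FCS, then treated 2 days at 37 °C. Restored splicing read as total peak GFP intensity per well by laser scanning cytometry (488 nm excitation, 500–520 nm emission); 500 nM antisense PNA as control.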

The target of assay [5] is Cytochrome P450 3A4 (Homo sapiens) (UniProt P08684). Briefly: qHTS Assay for Activators of Cytochrome P450 3A4 (AID 885). Note: nearly all actives have a fitted effect of over 65% in size. The method in brief: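 Signal was normalized against complete inhibition by 57 uM ketoconazole. The reaction used 20nM CYP3A4 with 25uM Luciferin-PPXE, 10-min compound preincubation and a 60-min NADPH-supported step at RT.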
Cytochrome P450 3A4 (Homo sapiens), sequence (P08684 whole entry, looked up): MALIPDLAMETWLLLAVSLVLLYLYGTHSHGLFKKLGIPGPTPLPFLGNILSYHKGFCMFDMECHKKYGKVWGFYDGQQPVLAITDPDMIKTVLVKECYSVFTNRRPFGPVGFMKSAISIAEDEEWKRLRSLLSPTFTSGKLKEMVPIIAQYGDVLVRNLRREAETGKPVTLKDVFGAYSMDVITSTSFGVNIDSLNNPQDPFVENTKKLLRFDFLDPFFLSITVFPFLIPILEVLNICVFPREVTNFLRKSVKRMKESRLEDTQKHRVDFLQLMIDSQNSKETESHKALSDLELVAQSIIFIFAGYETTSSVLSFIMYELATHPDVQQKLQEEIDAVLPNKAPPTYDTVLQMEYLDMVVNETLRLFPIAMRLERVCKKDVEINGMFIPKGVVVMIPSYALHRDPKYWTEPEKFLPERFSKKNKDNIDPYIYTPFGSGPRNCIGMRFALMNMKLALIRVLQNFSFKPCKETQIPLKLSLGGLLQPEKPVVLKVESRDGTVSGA
The target of assay [6] is DNA dC->dU-editing enzyme APOBEC-3G (Homo sapiens) (UniProt Q9HC16). Briefly: qHTS for inhibitors of Vif-A3G interactions: Validation (AID 588379). Note: 0% is about no effect. In short, it runs like this:
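HeLa cells stably expressing Vif and A3G-eYFP, 700 cells/well, incubated overnight at 37 deg C, then exposed to compound overnight at 37 deg C. Inhibition of Vif-mediated degradation read as increased yellow fluorescence (Ex 488/Em 500-530) by laser-scanning cytometry.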

Assay [7] deals with Cytochrome P450 3A4 (Homo sapiens) (UniProt P08684). Briefly: qHTS Assay for Inhibitors and Substrates of Cytochrome P450 3A4 (AID 884). For activity change, negative = inhibition: % is set by controls: 0 for no effect and ±100 for the full control effect. Note: nearly all actives have a fitted effect of over 50% in size. Note: potency is the fitted concentration of half-maximal effect. The method in brief: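 20 nM human CYP3A4 with 25 uM Luciferin-PPXE (at KM) in 200 mM KPO4, preincubated 10 min with compound; NADPH regeneration started a 60 min RT reaction. Luciferin detected by luminescence, normalized to 57 uM ketoconazole as full inhibition.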

Setting [8] is: measured here: cell count channel max response.
The mark [9] stands for this setting: measured here: lipid channel max response.

Inconclusive results are not listed. Calls of active or inactive are those of the source. Unless noted, calls come from the whole dose curve; as a rule, active = well fitted curve in the direction sought with a large enough effect; inconclusive = small, poorly fitted or top-dose-only effect, or another doubt; inactive = no such curve, though single readings can be large; an effect the other way counts as inactive or inconclusive.

Ubiquitin carboxyl-terminal hydrolase 1 (Homo sapiens), sequence (O94782 whole entry, looked up): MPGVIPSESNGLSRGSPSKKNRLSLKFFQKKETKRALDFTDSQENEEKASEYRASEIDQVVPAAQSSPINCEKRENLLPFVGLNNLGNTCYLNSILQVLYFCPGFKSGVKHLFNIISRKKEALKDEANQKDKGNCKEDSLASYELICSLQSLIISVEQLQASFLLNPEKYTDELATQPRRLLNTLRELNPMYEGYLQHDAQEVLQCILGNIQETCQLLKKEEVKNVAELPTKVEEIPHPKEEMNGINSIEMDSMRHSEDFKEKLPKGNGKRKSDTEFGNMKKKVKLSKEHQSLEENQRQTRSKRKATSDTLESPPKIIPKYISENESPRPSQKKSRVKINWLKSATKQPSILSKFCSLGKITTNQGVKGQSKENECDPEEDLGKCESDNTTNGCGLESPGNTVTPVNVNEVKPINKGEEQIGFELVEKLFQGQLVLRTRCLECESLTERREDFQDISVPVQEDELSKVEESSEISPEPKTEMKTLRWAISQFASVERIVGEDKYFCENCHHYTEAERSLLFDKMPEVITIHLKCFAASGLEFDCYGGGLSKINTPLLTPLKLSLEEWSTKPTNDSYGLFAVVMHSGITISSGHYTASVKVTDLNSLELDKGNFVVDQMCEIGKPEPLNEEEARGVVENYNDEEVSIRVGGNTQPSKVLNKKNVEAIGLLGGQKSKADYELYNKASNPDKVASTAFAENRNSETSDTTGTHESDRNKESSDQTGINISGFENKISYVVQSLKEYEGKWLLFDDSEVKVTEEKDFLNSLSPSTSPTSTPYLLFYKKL
DNA dC->dU-editing enzyme APOBEC-3G (Homo sapiens), sequence (Q9HC16 whole entry, looked up): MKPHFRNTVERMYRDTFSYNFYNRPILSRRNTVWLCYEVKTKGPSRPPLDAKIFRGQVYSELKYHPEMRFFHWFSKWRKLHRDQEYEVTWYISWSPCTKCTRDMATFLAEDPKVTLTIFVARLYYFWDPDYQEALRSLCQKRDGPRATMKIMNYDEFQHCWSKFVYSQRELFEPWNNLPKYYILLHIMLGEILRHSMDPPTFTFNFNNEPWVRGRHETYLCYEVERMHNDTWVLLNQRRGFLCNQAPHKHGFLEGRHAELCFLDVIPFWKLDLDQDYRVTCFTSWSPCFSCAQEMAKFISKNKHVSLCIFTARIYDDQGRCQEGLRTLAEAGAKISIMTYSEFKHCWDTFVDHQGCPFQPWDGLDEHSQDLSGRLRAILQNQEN

As to `CC(=O)[C@]1(O)CCC2C3CCC4=CC(=O)CC[C@@]4(C)C3CC[C@]21C` (some centres not stated), the Potency entry in assay [1] and in assay [3] was “inactive” in each case. Also, the activity change, negative = inhibition in assay [2] was 5.01% (inactive). In addition, the max response came to 6.92% in assay [2] (setting [8]) and 12.7% in assay [2] (setting [9]).

Turning to `C[C@]12CCC3c4ccc(OC(=O)c5ccccc5)cc4CCC3C1CCC2=O` (some centres not stated), the Potency entry in assay [4], in assay [1] and in assay [3] was “inactive” each time. Also, the activity change, negative = inhibition in assay [2] is 11.1% (inactive). For the same compound, the max response in assay [2] (setting [8]) came out at 14.4%; in assay [2] (setting [9]) it was 28.4%.

For `C=C1CC[C@@H]2O[C@@]2(C)CC[C@H]2[C@H]1CC2(C)C`, the Potency entry in assay [5] is “inactive”. In addition, the activity change, negative = inhibition in assay [2] is 1.31% (inactive). Moreover, the max response in assay [2] (setting [8]) came to 22.2%; in assay [2] (setting [9]) it was 21.2%. Besides, in assay [6], the call was inactive.

For the compound `COc1ccc(C2CC(=O)c3c(O)cc(OC4OC(COC5OC(C)C(O)C(O)C5O)C(O)C(O)C4O)cc3O2)cc1O` (configuration not stated), the Potency entry in assay [7] was “inactive”. Also, the activity change, negative = inhibition in assay [2] is -2.69% (inactive). The max response in assay [2] (setting [8]) was -19%; in assay [2] (setting [9]) it was -20.2%. Besides, in assay [6], the compound was called inactive.

As to `CC(=O)Oc1c(C)cccc1C(=O)O`, the Potency result in assay [4], in assay [1] and in assay [3] was “inactive” throughout. Besides, in assay [2], the activity change, negative = inhibition is 5.46% (inactive). Besides, the max response in assay [2] (setting [8]) is 15.6%; in assay [2] (setting [9]) it was 23.9%.

Turning to `O=C(/C=C/C(=O)Oc1ccccc1C(=O)O)Oc1ccccc1C(=O)O`, the Potency entry in assay [4], in assay [1] and in assay [3] was “inactive” each time. Further, the activity change, negative = inhibition in assay [2] is 7.98% (inactive). Besides, the max response in assay [2] (setting [8]) is 4.07%; in assay [2] (setting [9]) it was 13.2%.

As to `Cn1nnnc1SCC1=C(C(=O)O)N2C(=O)C(NC(=O)C(O)c3ccccc3)C2SC1` (configuration not stated), the Potency result in assay [4], in assay [1] and in assay [3] was “inactive” throughout. For the same compound, the activity change, negative = inhibition in assay [2] was 13.2% (inactive). In addition, the max response in assay [2] (setting [8]) turned out to be 9.16%; in assay [2] (setting [9]), 26.7%.

`CC(CCC(=O)O)C1CCC2C3C(O)C[C@@H]4CC(O)CC[C@@]4(C)C3CC(O)[C@]12C` (some centres not stated): the Potency entry in assay [4], in assay [1] and in assay [3] was “inactive” throughout. The activity change, negative = inhibition in assay [2] is 4.41% (inactive). Moreover, the figures for the max response in assay [2] (setting [8]) and in assay [2] (setting [9]) were -4.16% and 0.136%, respectively.

Turning to `C[C@@H]1C(=O)O[C@H]2[C@@H](O)[C@@]34[C@H]5CC(C(C)(C)C)[C@]36[C@@H](OC(=O)[C@@H]6O)O[C@@]4(C(=O)O5)[C@@]12O` (some centres not stated), the activity change, negative = inhibition in assay [2] was 7.16% (inactive). In addition, the values for the max response in assay [2] (setting [8]) and in assay [2] (setting [9]) were -2.81% and 2.02%, respectively. Moreover, the compound was called inactive in assay [6].

As for `O=S(=O)(O)c1cc(N=C=S)ccc1/C=C/c1ccc(N=C=S)cc1S(=O)(=O)O`, the Potency entry in assay [4], in assay [1] and in assay [3] was “inactive” throughout. For the same compound, the activity change, negative = inhibition in assay [2] is 9.64% (inactive). Also, the figures for the max response in assay [2] (setting [8]) and in assay [2] (setting [9]) were -3.47% and 10.3%, respectively.

On to `CC(C)=CCOc1cc2oc(=O)ccc2cc1O`, for which the Potency result in assay [4], in assay [1] and in assay [3] was “inactive” in each case. Further, the activity change, negative = inhibition in assay [2] is 12.4% (inactive). For the same compound, the figures for the max response in assay [2] (setting [8]) and in assay [2] (setting [9]) were -16.3% and -2.91%, respectively.

In the case of `C[C@]12C=CC(=O)C=C1CCC1C2C(=O)C[C@]2(C)C1CC[C@]2(O)C(=O)CO` (some centres not stated), the Potency result in assay [1] and in assay [3] was “inactive” each time. Moreover, the activity change, negative = inhibition in assay [2] is 8.15% (inactive). Moreover, the results for the max response in assay [2] (setting [8]) and in assay [2] (setting [9]) were 19.1% and 31.9%, respectively.

For the compound `CC(N)C(O)c1cccc(O)c1` (configuration not stated), the Potency result in assay [4], in assay [1] and in assay [3] was “inactive” throughout. Besides, the activity change, negative = inhibition in assay [2] is 8.66% (inactive). For the same compound, the max response was determined as 6.62% in assay [2] (setting [8]) and 19.6% in assay [2] (setting [9]).

Turning to `C=C1C2=CC(=O)OC(c3ccoc3)[C@]2(C)CCC1[C@]1(C)C=CC(=O)C(C)(C)C1CC(=O)OC` (some centres not stated), the Potency in assay [7] was 3.98 µM (active). Besides, the Potency result in assay [5] and in assay [4] was “inactive” in each case. Also, in assay [2], the activity change, negative = inhibition was -2.8% (inactive). Further, the results for the max response in assay [2] (setting [8]) and in assay [2] (setting [9]) were 12.4% and 11.5%, respectively.

Turning to `Fc1ccc([C@H]2CCNCC2COc2ccc3c(c2)OCO3)cc1` (some centres not stated), the Potency result in assay [4], in assay [1] and in assay [3] was “inactive” each time. Besides, the activity change, negative = inhibition in assay [2] was 12.8% (inactive). Besides, the max response in assay [2] (setting [8]) was -0.955%; in assay [2] (setting [9]), 14.7%.

In the case of `C[N+](C)(C)CCOP(=O)([O-])OP(=O)(O)OCC1OC(n2ccc(N)nc2=O)C(O)C1O` (configuration not stated), the Potency result in assay [4], in assay [1] and in assay [3] was “inactive” each time. For the same compound, in assay [2], the activity change, negative = inhibition is 5.88% (inactive). Moreover, the max response in assay [2] (setting [8]) was 9.36%; in assay [2] (setting [9]), 16.8%.

`CCc1ccc2c(O)c3c(cc2c1C(=O)OC)C(=O)c1c(O)ccc(O)c1C3=O`: in assay [7], the Potency result was “inactive”. The activity change, negative = inhibition in assay [2] was 12.8% (inactive). For the same compound, the max response in assay [2] (setting [8]) was 5.77%; in assay [2] (setting [9]) it was 24.1%.

For the compound `CC[C@@H]1OC(=O)[C@@H](C)[C@H](O[C@H]2C[C@@](C)(OC)[C@@H](O)[C@H](C)O2)C(C)[C@H](O[C@H]2O[C@@H](C)C[C@@H](N(C)C)[C@@H]2O)[C@@](C)(O)C[C@H](C)C(=O)[C@@H](C)[C@H](O)[C@@]1(C)O` (some centres not stated), the Potency in assay [7] was 15.8 µM (active). Besides, the Potency entry in assay [5] is “inactive”. Besides, the activity change, negative = inhibition in assay [2] is 6.26% (inactive). The max response stood at 3.51% in assay [2] (setting [8]) and 7.04% in assay [2] (setting [9]). The compound was classed as inactive in assay [6].

In the case of `NC(Cc1c[nH]c2ccccc12)C(=O)NCC(=O)O` (configuration not stated), the Potency result in assay [7] was “inactive”. Further, the activity change, negative = inhibition in assay [2] is 2.26% (inactive). Also, the max response in assay [2] (setting [8]) is -12.4%; in assay [2] (setting [9]) it was -10.5%. In addition, in assay [6], the compound was classed as inactive.

In the case of `NCC1O[C@@H](OC2C(N)C[C@H](N)[C@@H](O[C@H]3OC(CO)C(O)C(N)C3O)C2O)C(O)C(O)C1O` (some centres not stated), the Potency result in assay [1] and in assay [3] was “inactive” throughout. The activity change, negative = inhibition in assay [2] is 12.1% (inactive). In addition, the figures for the max response in assay [2] (setting [8]) and in assay [2] (setting [9]) were 13.1% and 29.6%, respectively.

In the case of `O=c1c2ccccc2oc2ccccc12`, the Potency result in assay [4], in assay [1] and in assay [3] was “inactive” in each case. Besides, in assay [2], the activity change, negative = inhibition was 15% (inactive). Besides, the max response in assay [2] (setting [8]) was 9.44%; in assay [2] (setting [9]), 28%.

On to `CC1(C)SC2C(NC(=O)COc3ccccc3)C(=O)N2C1C(=O)O` (configuration not stated), for which the Potency entry in assay [4], in assay [1] and in assay [3] was “inactive” throughout. For the same compound, the activity change, negative = inhibition in assay [2] was 3.45% (inactive). In addition, the results for the max response in assay [2] (setting [8]) and in assay [2] (setting [9]) were 17.3% and 22.6%, respectively.

As to `CC(C)C1=CC2=CC[C@@H]3[C@@](C)(C(=O)O)CCC[C@]3(C)C2CC1` (some centres not stated), the Potency result in assay [7] was “inactive”. In assay [2], the activity change, negative = inhibition was 0.573% (inactive). The max response in assay [2] (setting [8]) is -0.0856%; in assay [2] (setting [9]), -0.672%. Besides, the outcome in assay [6] was inactive.
